Laboratory results taken from ChEMBL document CHEMBL3988442, “University of Dundee, Small-Polar-MMV Screening Library” (2021).
Out of some 48,000 compounds screened, about 13,000 (27%) showed an effect of 50% or more. The list shows a part of the results.

System: Wolbachia pipientis
Test: Anti-Wolbachia Cell-Based Screen
Assay type: functional
Set-up: scale not given: in the data most compounds retested in dose-response had high values
Details: 5 µM

SMILES	Percent Effect
Cc1ccc(C(=O)N2C[C@@H]3CCCO[C@@H]3[C@H](N3CCOCC3)C2)cn1.O=C(O)C(F)(F)F.O=C(O)C(F)(F)F	-9.984%
CCNC(=O)[C@@H]1C[C@@H](n2cc(CN(CC)CC)nn2)CN1	-7.284%
CC(C)(C)c1cc(=O)n2c(n1)SCC(C(=O)NCc1ccco1)C2 (stereo not drawn)	102.3%
N#Cc1cccc(S(=O)(=O)N2CCCCC2CCN2CCCC2=O)c1 (stereo not drawn)	2.931%
c1cc(C2CCN(C3CCCCC3)C2)n[nH]1 (stereo not drawn)	99.9%
Cc1cnn(CC2CN(c3ccc(C#N)cn3)CCO2)c1 (stereo not drawn)	117.6%
Cn1ccnc1CN1CCN(CC(=O)NCc2ccccc2F)CC1	129%
Cc1ccc(C)c(OCCNC(=O)[C@@H]2CCCCN2)c1	-1.478%
Cc1cccc(N(CCC#N)S(=O)(=O)CC2CCCCO2)c1 (stereo not drawn)	-8.784%
Cc1nc(-c2cc(C(=O)NCC(C)(C)CO)c3ccccn23)cs1	-18.5%
CNC(=O)CC1CC2(CCN(c3ncccn3)CC2)c2ccccc21.O=C(O)C(F)(F)F (stereo not drawn)	-15.28%
Cc1cc(NC(=O)CNCc2csc(-c3cnccn3)n2)ccc1Cl	-4.536%
N[C@@H]1CC[C@H](C(=O)NCCn2cc(Cl)cn2)C1	-5.887%
CCc1cc(N(C)Cc2noc(CC(C)C)n2)ncn1	121.1%
CN1CCCn2c(nc(CNC(=O)c3ccsc3)cc2=O)C1.O=C(O)C(F)(F)F	-36.6%
COc1c(C2CCCN2C(=O)c2nccnc2N)c(C)nn1C (stereo not drawn)	108.6%
N#CC1(C(=O)Nc2ccc(OC(F)F)cc2)CCCC1	-4.632%
O=C(Cc1ccccc1)NCc1ccc(-c2ccccc2C(=O)O)cn1	101.1%
CCc1nnc2n1CCN(C(=O)c1cnc3c(cnn3C(C)C)c1)C2	-2.522%
COc1ccc(F)cc1C(C(=O)O)N1CCCN(C2CCCC2)CC1 (stereo not drawn)	11.4%
CN(C)Cc1cc(=O)n2c(n1)CN(Cc1ccco1)CCC2	2.843%

SMILES	Percent Effect
Cc1cc(CN(C)C(=O)NCC2CCS(=O)(=O)C2)no1 (stereo not drawn)	-10.09%
Cc1cc(C(=O)NC2CCc3nc(C)cn3C2)[nH]n1 (stereo not drawn)	-4.172%
CCS(=O)(=O)N1CCC2(CC(=O)N(c3ccc4c(c3)OCO4)C2)C1 (stereo not drawn)	-0.7388%
CCC(C)(C)NC(=O)c1ccc(NC(=O)NCc2cc(C)on2)cc1	-5.404%
CC(=O)N1CCc2[nH]cnc2C12CCN(CC1CCOC1)CC2 (stereo not drawn)	-0.2967%
COc1cc(C(=O)N2CCC(O)(CN3CCOCC3)C(C)(C)C2)ccn1 (stereo not drawn)	1.548%
Cl.O=C(NC[C@@]1(COc2cnccn2)C[C@@H](O)[C@@H](O)C1)C1CCOCC1	-6.345%
Cc1ccc2oc(CN3CCn4nc(CCC(=O)O)cc4C3)c(C)c2c1	5.001%
Cc1nc2c(c(N3CCCC(CO)C3)n1)CCN(Cc1ccco1)CC2 (stereo not drawn)	-5.863%
CC1(C)CCC(CC(=O)O)c2ccccc21 (stereo not drawn)	8.259%
CC(=O)N1CCC(c2nc3ccc(C)cn3n2)CC1	109.2%
COc1ccc(C(C)NC(=O)Nc2nnc(C)s2)cc1OC (stereo not drawn)	6.701%
CC(OCC1CC1)C(=O)Nc1nccn1Cc1ccccc1 (stereo not drawn)	-19.61%
Cc1oc(C(=O)O)cc1S(=O)(=O)Nc1ccc(Cl)c(Cl)c1	-3.012%
N#Cc1ccc(NCCCN2C(=O)COc3ccccc32)nc1	-5.647%
C1CCC(CN2Cc3nnn(CC4CC4)c3C(COCC3CC3)C2)C1.O=C(O)C(F)(F)F (stereo not drawn)	107.6%
Cc1nnc(CN2CCCC(CCc3ccccc3C(F)(F)F)C2)o1 (stereo not drawn)	7.283%
Cc1nn(C)cc1Cn1cc(Cl)c(N)n1	-32.62%
CCNc1cc2c(nn1)CCN(C(=O)c1ccnc(N(C)C)c1)C2	-3.48%
CSCC1CCN(C(=O)c2ccccc2NCc2cccnc2)C1 (stereo not drawn)	46.56%
O=C(Cc1ccc(F)cc1Cl)N1C[C@@H](CN2CCC(O)CC2)[C@@H](CO)C1	-45.53%

SMILES	Percent Effect
CN(C(=O)CC1=CCCCC1)C1CCCN(CCc2ccccc2)C1 (stereo not drawn)	7.677%
Cc1cccc(CN2CCCC2c2cncc(Nc3nncs3)n2)c1 (stereo not drawn)	111.5%
Cc1cc(C(=O)NCC(=O)NC(c2ncccc2C)C(C)C)c(C)o1 (stereo not drawn)	-6.286%
CC(=O)NC(C)(C)C(=O)Nc1ncc(Cc2ccc(C)c(F)c2)s1	7.127%
CN(C)C(=O)C1CN(Cc2ccccn2)CCN(S(C)(=O)=O)C1 (stereo not drawn)	88.48%
Cc1nn(C)c(Cl)c1C1CCCN1C(=O)c1cccc(C#N)c1 (stereo not drawn)	117.2%
Cn1cc(CN2CCc3ncnc(N4CCCC4)c3CC2)cn1	6.266%
COc1ncc(CN2CCCC2c2[nH]ncc2C(=O)N(C)C)cn1 (stereo not drawn)	107.3%
CN(C)CCN1CCOCC2(CCCN(C(=O)c3cccc(O)c3)C2)C1 (stereo not drawn)	-3.261%
CN(CCC1CCOCC1)[C@@H]1c2ccccc2C2(CCNCC2)[C@H]1O	-1.046%
CC(C)(O)CCc1cccc(C(=O)N[C@@H](CO)C(N)=O)c1	1.69%
CS(=O)(=O)CCCNC1(c2cccc(Cl)c2)CCCC1	-3.433%
COc1ccc(CN2CCOC[C@H](OCc3ccccc3)C2)cc1	-4.744%
CC(CCCC(C)(C)O)Nc1ccc(-c2nccn2C)nn1 (stereo not drawn)	6.201%
CCCC(=O)N1CCC(c2nc(O)c3c(n2)CCN(C2CCCC2)C3)C1 (stereo not drawn)	91.38%
CCCNC(=O)C(C)N1CCC(C(=O)Nc2cnn(CC)c2)CC1 (stereo not drawn)	103.7%
CCOc1ccc(NCc2cnc(N3CCN(C)CC3)nc2)cn1	-2.404%
Cc1nc(N2C[C@@H](CN3CCCCC3)[C@@H](CO)C2)c2sccc2n1	8.907%
CC(C)c1cc(C(=O)N2CCc3ccccc3C2C(=O)O)n(C)n1 (stereo not drawn)	5.563%
CC(C)c1nc(CN(C)C(=O)c2ccccc2C2CCNC2)cs1 (stereo not drawn)	31.56%
O=C(NCCN1CCOCC1)NCc1ccc(-n2cccn2)cc1	-7.54%
